Test [1] has as its target T1, RsmQ (Pseudomonas fluorescens SBW25 plasmid …, UniProt UPI00015066B5 1-62).
T1 sequence: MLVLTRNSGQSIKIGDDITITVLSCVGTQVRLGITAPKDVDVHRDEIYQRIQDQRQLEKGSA
Briefly: SPR (ReDCaT); HBS-EP+ (10 mM HEPES, 150 mM NaCl, 3 mM EDTA, 0.05% v/v Tween 20, pH 7.4), 20 C, Biacore 8K, ReDCaT SA chip; high values mean tight binding. The following applies: protein: recombinant, tags: C-terminal TEV site + 6xHis, chain copies: 2. For orientation: In SPR one partner is held on a chip, and binding of the other changes the refractive index at the surface.

The target of test [2] is T1, RsmQ. Briefly: SPR (ReDCaT); 100 nM protein; HBS-EP+ (10 mM HEPES, 150 mM NaCl, 3 mM EDTA, 0.05% v/v Tween 20, pH 7.4), 20 C, Biacore 8K, ReDCaT SA chip; high values mean tight binding. The note with it: protein: recombinant, tags: C-terminal TEV site + 6xHis, chain copies: 2.
The target in a further test is T2, RsmQ H43A (Pseudomonas fluorescens SBW25 plasmid …, UniProt UPI00015066B5 1-62, H43A).
T2 sequence: T1 sequence with H43A
Described as above. The note with it: protein: recombinant; tags: C-terminal TEV site + 6xHis; chain copies: 2; structured_DNA.

In another test the target is T3, RsmQ R44A (Pseudomonas fluorescens SBW25 plasmid …, UniProt UPI00015066B5 1-62, R44A).
T3 sequence: T1 sequence with R44A
The test is described as above. The following applies: protein: recombinant; tags: C-terminal TEV site + 6xHis; chain copies: 2; structured_DNA.

For another test, the target named is T4, RsmE (Pseudomonas fluorescens SBW25, UniProt A0ACA7PAD1 1-74).
T4 sequence: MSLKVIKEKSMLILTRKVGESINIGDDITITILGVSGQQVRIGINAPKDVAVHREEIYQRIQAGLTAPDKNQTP
Described as above. The note with it: protein: recombinant; tags: His tag (pET28a NdeI/XhoI); chain copies: 2; structured_DNA.

The target in test [3] is T1, RsmQ. Briefly: SPR (ReDCaT); 100 nM protein, run beside RsmE; HBS-EP+ (10 mM HEPES, 150 mM NaCl, 3 mM EDTA, 0.05% v/v Tween 20, pH 7.4), 20 C, Biacore 8K, ReDCaT SA chip; high values mean tight binding. The note with it: protein: recombinant; tags: C-terminal TEV site + 6xHis; chain copies: 2; structured_DNA.

Substitutions are numbered along the chain they refer to.

In the case of ATGGACGTCGCGCAGGAAGCGCAAA, the binding signal with RsmQ [1] (structured_DNA) is 83.5 ± 1.31 %Rmax.
For CCGCGCTCGGAAGCGCAAAC, the binding signal with RsmQ [2] (structured_DNA) was 4.59 ± 0.514 %Rmax.
On to CCGCGCCGGAAGCGCAGGAAC, for which the binding signal with RsmQ [2] (structured_DNA) turned out to be 28.8 ± 0.617 %Rmax; with RsmQ H43A it was 12.8 ± 0.157 %Rmax; with RsmQ R44A it was 3.8 ± 0.253 %Rmax.
For the sequence AATGTCGCAGGATGCGATTCATCAG, in the test with RsmQ [1] (ssDNA), the binding signal is 62.7 ± 2.27 %Rmax.
TTCATCAGGATGATGAAAAGGAATAC: in the test with RsmQ [1] (ssDNA), the binding signal came out at 80.5 ± 1.97 %Rmax.
On the same count and under the same terms, under GCAACAACACGGACACGTAGGATT stands 3.78 ± 1.57 %Rmax.
CCGCGCAGGGAAGCGCAAAC: the binding signal with RsmQ [2] (structured_DNA) turned out to be 106.2 ± 0.739 %Rmax; with RsmE it was 47.5 ± 0.0552 %Rmax; with RsmQ [3], 90.1 ± 4.07 %Rmax.
As for CCGCGCACGAAGCGCAAAC, in the test with RsmQ [2] (structured_DNA), the binding signal was 24.9 ± 0.641 %Rmax.
Regarding CCATCAAGGAACGATGGTTCGAAGG, in the test with RsmQ [1] (ssDNA), the binding signal came to 11.7 ± 0.382 %Rmax.
Regarding CAGGACAGGACAGAGC, the binding signal with RsmQ [2] (ssDNA) is 4.87 ± 0.902 %Rmax.
In the case of CCGCGCATGGAAGCGCAAAC, the binding signal was 113.5 ± 0.537 %Rmax with RsmQ [2] (structured_DNA), 30.1 ± 0.204 %Rmax in the test with RsmE and 107 ± 6.88 %Rmax with RsmQ [3].
Turning to CCGCGCACGGAAGCGCAACGGAAC, the binding signal with RsmQ [2] (structured_DNA) amounted to 70 ± 0.746 %Rmax; with RsmQ H43A it was 51.14 ± 0.26 %Rmax; in the test with RsmQ R44A it was 38.8 ± 0.461 %Rmax.
As for CCGCGCACTGAAGCGCAAAC, the binding signal with RsmQ [2] (structured_DNA) came to 1.69 ± 0.298 %Rmax.
For CAAGGAGACAGAGCAACAGGA, in the test with RsmQ [2] (ssDNA), the binding signal amounted to 3.14 ± 0.795 %Rmax.
The same measure, in the same setting: under CAGGAAAGGACAGAGCACGGA stands 10.1 ± 0.715 %Rmax.
Regarding CTGCCAGGATGGCGGAGTGAAATGG, the binding signal in the test with RsmQ [1] (ssDNA) came out at 16.2 ± 1.37 %Rmax.
Take GCCCTGTGTCCACGGATTGGCACAA: in the test with RsmQ [1] (structured_DNA), the binding signal was found to be 82.5 ± 1.12 %Rmax.
Turning to CCGCGCACGGAAGCGCAAAC, the binding signal with RsmQ [2] (structured_DNA) was 68.3 ± 0.752 %Rmax; with RsmQ H43A, 50.72 ± 0.382 %Rmax; with RsmQ R44A, 41.38 ± 0.372 %Rmax; with RsmE, -4.31 ± 0.212 %Rmax; with RsmQ [3] it was 49.1 ± 0.724 %Rmax.
On to CCGCGCAGGAAGCGCAAAC, for which the binding signal was 94.4 ± 1.28 %Rmax in the test with RsmQ [2] (structured_DNA), 43.9 ± 0.798 %Rmax with RsmQ H43A, 22.1 ± 0.676 %Rmax with RsmQ R44A and 98.6 ± 6.21 %Rmax with RsmQ [3].
For the sequence GGAATACAGGGACTAGGGAAAAAAT, the binding signal in the test with RsmQ [1] (ssDNA) turned out to be 3.83 ± 1.08 %Rmax.
Turning to CCGCGCCCGGAAGCGCAAAC, the binding signal with RsmQ [2] (structured_DNA) amounted to 7.21 ± 0.838 %Rmax.
For CAGGAACGGACAGAGC, the binding signal in the test with RsmQ [2] (ssDNA) came out at 6.27 ± 1.5 %Rmax.
